In PubChem BioAssay AID602281 (The Scripps Research Institute Molecular Screening Center, 2012):
Out of some 360,000 compounds screened, about 2,900 (0.81%) were called active. The list comes from a sample in which actives are over-represented; it also holds similar structures and randomly drawn compounds. Values without a mark were called inactive.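 Rule for the calls: active = inhibition above the mean inhibition across every tested compound plus 3 SD (cut at about 22% in these data); inactive = the rest.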

Target: Perilipin-5 (Homo sapiens) + 1-acylglycerol-3-phosphate O-acyltransferase ABHD5 (Homo sapiens) (UniProt Q00G26+Q8WTS1)
Sequence (Q00G26 whole entry, looked up): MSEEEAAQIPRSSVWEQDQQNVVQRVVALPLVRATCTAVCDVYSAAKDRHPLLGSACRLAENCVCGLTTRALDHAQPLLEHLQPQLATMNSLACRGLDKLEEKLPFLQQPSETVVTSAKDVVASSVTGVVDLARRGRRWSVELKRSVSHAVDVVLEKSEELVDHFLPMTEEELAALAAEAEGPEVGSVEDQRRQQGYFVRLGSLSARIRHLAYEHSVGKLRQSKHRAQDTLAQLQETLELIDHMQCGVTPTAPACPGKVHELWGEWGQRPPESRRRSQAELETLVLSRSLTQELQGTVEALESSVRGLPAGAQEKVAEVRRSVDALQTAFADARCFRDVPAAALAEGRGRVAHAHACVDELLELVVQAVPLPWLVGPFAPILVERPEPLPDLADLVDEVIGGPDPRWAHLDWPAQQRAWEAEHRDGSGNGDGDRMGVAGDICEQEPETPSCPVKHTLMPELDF
Sequence (Q8WTS1 whole entry, looked up): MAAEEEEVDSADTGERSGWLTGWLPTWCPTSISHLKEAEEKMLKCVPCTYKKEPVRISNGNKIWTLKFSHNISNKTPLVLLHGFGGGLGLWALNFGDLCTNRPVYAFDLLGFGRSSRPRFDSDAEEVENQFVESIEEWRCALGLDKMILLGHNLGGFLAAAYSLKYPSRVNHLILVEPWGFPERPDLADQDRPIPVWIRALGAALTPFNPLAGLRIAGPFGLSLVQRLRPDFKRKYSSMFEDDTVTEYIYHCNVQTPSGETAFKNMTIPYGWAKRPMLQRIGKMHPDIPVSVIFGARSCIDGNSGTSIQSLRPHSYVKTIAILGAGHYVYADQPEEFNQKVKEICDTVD
Test: blockers of ABHD5 binding to perilipin-5 – cell lysate, split luciferase complementation, luminescence, primary screen (AID 602281);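 note: 0% = DMSO only wells and the 100% control is not disclosed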
Details: Split G. princeps luciferase complementation, 4 h, at 4 µM, active compounds read high

SMILES	inhibition
CC1CCC(NS(=O)(=O)c2ccc3c(c2)CC(=O)N3)CC1 (configuration not stated)	2.49%
Cc1cc(C)nc(SCc2nnc(SCC(=O)Nc3ncc(C)s3)n2Cc2ccco2)n1	19.3%
Cc1ccn2cc(-c3nonc3C)cc2c1	-1.69%
CCCCN(C(C)=O)c1ccc2c(c1)C1CC2CCN1Cc1ccccc1 (configuration not stated)	-6.18%
Cc1nn(C)c(C)c1C(C)NC(=O)c1ccc(OC2CCN(Cc3ccccn3)CC2)cc1 (configuration not stated)	11.1%
O=C(O)c1cccnc1NC1CCCC1	7.94%
CN(Cc1ccccc1)S(=O)(=O)c1nnc(NC(=O)c2ccccc2F)s1	-11.4%
Cc1cc(C)c(S(=O)(=O)N2CCOCC2)cc1C	2.37%
CC(=O)c1ccc(N2CCN(S(=O)(=O)c3c(C)[nH]c(=O)[nH]c3=O)CC2)cc1	1.36%
c1cc(-c2ccc3[nH]ccc3c2)n2ccnc2c1	0.38%
CCCCCCNC(=O)O[C@H]1CN(C(=O)OC(C)C)N(C(=O)OC(C)C)[C@@H]2CN(S(=O)(=O)c3ccc(C)cc3)C[C@]12O	-9.24%
Cc1ccc2c(c1)N(CC(=O)N1CCCc3ccccc31)C(=O)C(C)O2 (configuration not stated)	5.29%
COc1ccc(-n2cc(CN(C)Cc3n[nH]c(=O)[nH]3)c(-c3cccc(F)c3)n2)cc1	7.9%
Cc1cc(C)cc(N)c1	-4.69%
COC(=O)[C@@]1(Cc2ccc(F)cc2)[C@H]2c3cc(C(=O)N4CCCC4)n(C[C@H](O)CO)c3C[C@H]2CN1C(=O)c1ccccc1	6.42%
CCCCCNC(=O)C(c1ccc(OC)cc1)n1c(=O)c(-c2ccccc2)nc2ccccc21 (configuration not stated)	1.61%
Cc1ccccc1/C=C\c1nc(O)c([N+](=O)[O-])c(=O)[nH]1	15.6%
CC(C)n1cnc2c(NCc3ccccc3)cc(OCC3CCN(C)CC3)cc21	52.1% (active)
Cc1ccc(NNC(=O)c2cccs2)cc1Cl	0.05%
Cc1cc(C)nc(S/C=C/C(=O)c2ccccc2)n1	65.4% (active)
c1ccc(-c2c[nH]c(-c3ccccc3)c2)cc1	-5.36%
OC(CNCC1CCCO1)Cn1c2ccc(Br)cc2c2cc(Br)ccc21 (configuration not stated)	27.7% (active)
